From ChEMBL document CHEMBL3988442, “University of Dundee, Small-Polar-MMV Screening Library” (2021)
Among all 48,000 compounds or so, about 13,000 (27%) showed an effect of 50% or more. The list shows a part of the results.

test system: Wolbachia pipientis; test: Anti-Wolbachia Cell-Based Screen; format: functional; set-up: scale not given: in the data most compounds retested in dose-response had high values; conditions: 5 µM

Structure (SMILES) | Percent Effect [%]
COc1cc2c(cc1C1CC(=O)NCc3nc(N(C)C)sc31)CCC2 (centres undefined) | -15.52
CCC(CC)NC(=O)Cn1nc(C)nc1-c1ccccc1 | 0.4964
c1cnc(Nc2cncc(C3CCCN(c4cnccn4)C3)n2)nc1 (centres undefined) | 136.5
CCN(C)c1ncnc2c1CCN(c1ccc(C)nn1)CC2 | 88.89
Cc1nc2ncnn2c2ccn(-c3cccnc3O)c(=O)c12 | -8.283
Cc1c(-c2cccs2)nn2c(O)c3c(nc12)CN(C(=O)C1CC1)C3 | 98.04
CCC(=O)N1CCN(C(=O)Nc2ccc(Cl)cc2)[C@H]2CS(=O)(=O)C[C@H]21 | 20.51
CC(C)COC(C)C(=O)N1CCCCCC1 (centres undefined) | -3.624
CCC(CC)NC(=O)c1cccnc1N1CCCC1c1ccccn1 (centres undefined) | 119.8
CCN1N=C(C(=O)N2CCCC(c3nc(C)c(C)s3)C2)CCC1=O (centres undefined) | 92.25
CNC(=O)c1sc(C(NC(=O)c2ccccc2)C2CC2)nc1C (centres undefined) | 1.807
CN1C(Cn2cccn2)C[C@@H]2CN(Cc3cnn(C)c3)CC[C@@H]21 (some centres undefined) | 88.14
CC(=O)NCCc1cc(N2CCN(C(C)=O)CC2)nc(C2CC2)n1 | -7.517
CN(Cc1cc2ccccc2o1)S(C)(=O)=O | -18.47
CC(C)NC(=O)N1Cc2nccn2CC(CN2CCCC2)C1.O=C(O)C(F)(F)F (centres undefined) | 12.37
CCc1n[nH]c(C2CN(Cc3ncc(CC)o3)CCO2)n1 (centres undefined) | -12.36
Cc1noc2nc(C3CCN(Cc4ccncc4)CC3)cc(C(F)F)c12 | -5.85
COc1c(C)cnc(CN(C)C(=O)c2cccc(NC(N)=O)c2)c1C | 7.754
Cc1cc2c(cc1C(=O)N1CCC3(CC(=O)NC3=O)C1)OCCO2 (centres undefined) | -6.886
O=C(Nc1ccc(F)cc1-c1nc(C2CC2)no1)N1CC[C@@H](O)C1 | 96.09
Cc1ccc(CN(CCCN2CCOCC2)Cc2cnn(C)c2)o1.O=C(O)CC(O)(CC(=O)O)C(=O)O | 97.82
CN1C[C@@H]2CN(C(=O)C3CC=CC3)C[C@@H]2C1=O | -1.664
CC(C)c1cc(CN2CCC(N)CC2)no1 | 118.3
CC(C)C(=O)Nc1ncn(Cc2cccc(Br)c2)n1 | 13.22
CN(C)CC(=O)N1CCc2sc(C(=O)N3CCN(C)CC3)cc21 | 110.2

Structure (SMILES) | Percent Effect [%]
CCc1nnc(NC(=O)c2ccc(C3CCCN3CC(C)C)s2)s1 (centres undefined) | -1.663
COc1ccc(-c2cn(CCn3c(C)cc(C)nc3=O)nn2)cn1 | 13.66
CN(c1ccc(CNc2c(Cl)cccc2C#N)cc1)S(C)(=O)=O | 0.1811
CC(NC(=O)NCCCNS(C)(=O)=O)c1ccncc1 (centres undefined) | 0.1158
COc1cccc(N2CCN(Cc3ccc(NC(C)=O)cc3)CC2=O)c1 | -1.185
CC(C)c1cc(C(=O)N2CCN(c3ncc4c(n3)CCOC4)CC2)on1 | 106.5
Cc1ccc(NC2CCN(C(=O)c3cccn3C)CC2)nn1 | 4.199
O=C(COCC(F)(F)C(F)F)N1CCC2(CCCN(CCO)C2=O)C1 (centres undefined) | -15.14
COc1ccc(CN2CCN(CC3CC3)[C@@H]3CS(=O)(=O)C[C@@H]32)cc1C | 20.23
Cc1cccc(C(C(=O)NC(C)(C)CN2CCOCC2)N(C)C)c1 (centres undefined) | 112.8
O=C(c1ccnc(N2CCOC(c3ccc(Cl)cc3)C2)c1)N1CCCC1 (centres undefined) | 5.063
CC(C)C(O)CNC(=O)Nc1ccc(F)c(Cl)c1 (centres undefined) | 4.966
CO[C@H]1CCN(Cc2cccc(C)n2)[C@@H]2CN(Cc3cccnc3)C[C@H]12.O=C(O)C(F)(F)F.O=C(O)C(F)(F)F.O=C(O)C(F)(F)F.O=C(O)C(F)(F)F | -9.589
Cc1nc(CC(C)C)sc1C(=O)N1CCC1 | -0.1519
COCC1CN(c2ccc(C)nn2)Cc2cnn(CC3CCOCC3)c21.O=C(O)C(F)(F)F.O=C(O)C(F)(F)F (centres undefined) | 113.1
COCC1c2nnn(C)c2CCN1C(=O)CCc1cccc(OC)c1 (centres undefined) | 104.7
NC(=O)N1CCC2(CC1)CN(c1ncccn1)CCO2 | -107.3
Cc1cnc2n(c1=O)C(CC(=O)NCc1cccnc1)CS2 (centres undefined) | 115
CC(NCc1ccc(OCC(N)=O)cc1)c1ccc(Cl)cc1.Cl (centres undefined) | -2.794
C=C(C)COc1cccc(C(=O)N(CC)Cc2nc(COC)no2)c1 | -39.48
CCc1cc(NCc2cccnc2N2CCCCC2)n2ncnc2n1 | -26.62
CCN(CC)C(=O)Cn1cc(C(=O)NCCc2scnc2C)nn1 | 5.922
CCCn1ccnc1CNC(=O)C1COc2cc(OC)ccc2C1 (centres undefined) | -6.706
Cc1cc(N2CCC(CO)(CC3CCCCO3)CC2)c2ccccc2n1 (centres undefined) | -1.662
CC1CN(CC(=O)Nc2nncs2)CCN1c1nccs1 (centres undefined) | -0.151

Structure (SMILES) | Percent Effect [%]
Cc1cnn(CC2CCCN2Cc2coc(-c3ccccc3)n2)c1 (centres undefined) | 17.84
Cc1csc2ncn(C(C)Cc3cccnc3)c(=O)c12 (centres undefined) | -2.167
CN(CCOc1cccc(S(C)(=O)=O)c1)CC(F)F | 95.25
O=C(CN1CCOC(Cn2cccn2)C1)NC1CCN(C2CC2)CC1 (centres undefined) | -5.348
CCC(C)CN1CCC(n2cc(C3CCCCC3)nn2)CC1 (centres undefined) | -12.86
COc1cc(C2(C(=O)NC3CCN(C4CC4)CC3)CC2)ccc1C | -9.965
CCc1ccc(C(=O)N2CCC(N(C)C(=O)OC(C)(C)C)C2)o1 (centres undefined) | 8.552
CN(C(=O)Cn1nc(-c2ccc(F)cc2)oc1=O)C1CCS(=O)(=O)C1 (centres undefined) | -25.19
COc1cc(Cl)c(C)cc1NC(=O)CNc1ccn(CC(N)=O)n1 | -71.24
Cc1noc(CNc2c(N3CCCC3)cccc2N2CCCC2)n1 | 12
CC(C)CN1CC(C(=O)NCCc2ccc(OC(F)F)cc2)CC1=O (centres undefined) | -18.94
CCN1CCCC1Cn1ccc2c(OC)c(OC)ccc2c1=O (centres undefined) | -2.049
CC(C)Cc1cc(C(=O)N2CCCN(c3cccnn3)CC2)[nH]n1 | -1.538
CCc1c(C(=O)N2CCNC(=O)C2)cnn1C(C)(C)C | 104.8
CCNc1cc2c(nn1)CCN(C(=O)c1ccnc(N(C)C)c1)C2 | -3.48
CN1CCCC(N(C)C(=O)c2ccc(NC(=O)c3ccc[nH]3)cc2)C1 (centres undefined) | -8.212
C=Cc1ccc(CSc2nc3c(c(=O)[nH]2)CN(CCC)CC3)cc1 | -6.559
CCCN1CCC(Cc2noc(-c3[nH]cnc3C)n2)CC1 | 95.32
Cc1ncsc1CN1Cc2cnn(C)c2C(COCC2CC2)C1.O=C(O)C(F)(F)F.O=C(O)C(F)(F)F (centres undefined) | -6.117
COC[C@@]12CCO[C@@H]1CCN(Cc1sccc1C)C2.O=C(O)C(F)(F)F | 9.781
NS(=O)(=O)NCC1(c2ccccc2Br)CC1 | -0.7264
Cc1nc(C)n(C2CCCN(C(=O)CCCn3ccnc3)C2)n1 (centres undefined) | -10.35
CN1CC(c2ccccc2)C2(CCN(C(=O)c3cccn3C)CC2)C1=O (centres undefined) | -2.229
CC(C)(C)n1nc(C2CC2)cc1C(=O)NC1CCN(CC(N)=O)CC1 | 124.1
OC(CN1CCC(c2ccn[nH]2)CC1)c1cccc(F)c1 (centres undefined) | -8.538

Structure (SMILES) | Percent Effect [%]
CC1(C)CNC(=O)CN(C(=O)COc2ccccc2)C1 | 99.32
COC(=O)c1ccc(S(=O)(=O)NC2CNC(=O)C2)cc1 (centres undefined) | 131
CN1CC(C(=O)NCc2ccc(OCc3cccnc3)cc2)CC1=O (centres undefined) | -2.56
O=C(O)c1nnn(Cc2ccc(F)cc2)c1-c1cccnc1 | 3.102
COC(=O)c1ccc(N2CCN(Cc3csc(C)n3)CC2)nn1 | -1.977
CCCNC(=O)CNC(=O)CCc1ccccc1Br | 0.9662
CC1CN(CCc2ccccn2)CCN1c1ccc2nncn2n1 (centres undefined) | 129.7
CC(=O)N1CCCC(Cc2cncc(Br)c2)C1 (centres undefined) | 130.8
c1ccc(CCCN2CCOC(Cn3cccn3)C2)cc1 (centres undefined) | 128.6
O=C(c1ccccc1-c1nc[nH]n1)N1CCOC(C(F)(F)F)C1 (centres undefined) | -3.819
CN1CCc2ncc(CNC(=O)c3cccn3C)n2CC1.O=C(O)C(F)(F)F | -7.758
CCOCC1CN(C(=O)Cc2ccccn2)Cc2c1cnn2CC (centres undefined) | -48.51
O=C(NCc1ccc(-n2cncn2)nc1)c1cc[nH]n1 | 86.29
CCN(Cc1ccncc1)C1CCCN(C/C=C/c2ccc(F)cc2)C1 (centres undefined) | 3.422
Cn1ncc2c(NC3CCCN(C(=O)C4CC4)C3)nc(C(C)(C)C)nc21 (centres undefined) | 108.6
COc1ccc2c3c1CN(C(C)=O)CC3=CC(C)(C)CO2 | 80.53
COC(=O)CNC(=O)C1(NC(=O)c2ccc3[nH]ncc3c2)CCCC1 | 5.444
O=C(CSCc1ccncc1)N(Cc1ccsc1)C1CC1 | 10.91
CCC(C)[C@H](NC(=O)c1cc(Br)ccc1-n1cnnn1)C(=O)OC (some centres undefined) | 6.622
CCc1ccccc1NC(=O)c1cccc(N(C)S(C)(=O)=O)c1C | 92
CCc1n[nH]c(C(=O)N2CCCC3(CN(C)C(=O)O3)C2)c1C (centres undefined) | -7.274
CCCN1CCN(Cc2cc(Cl)cc(Cl)c2)[C@H]2CS(=O)(=O)C[C@H]21 | 3.846
CC(C)N1CCCC(C(=O)N2CCc3c(nc(CC4CC4)[nH]c3=O)C2)C1 (centres undefined) | 6.947
COc1cc(CNC2CCCN(c3ncccn3)C2)cc2c1OCO2 (centres undefined) | -8.887
